Only some compounds are listed: those with a hit (about 0.38% of all), similar ones and a draw of the others.
Eya2 phos inh = Eya2 (human) phosphatase inhibition. O00167. recombinant Eya2, OMFP fluorescence dephosphorylation (OMFP is methylfluorescein phosphate). Potency, µM (top dose mostly 76.9 µM), actives largely listed as inhibitors. actives 0.006% (n = 330,000)
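Eya2 protein (added as 0.2 uM solution) was preincubated with compound for 10 min at ambient temperature in 50 mM HEPES pH 7.5, 50 mM NaCl, 5 uM MgCl2, 0.05% BSA, 1 mM DTT. OMFP (added at 50 uM) then reacted 10 min; fluorescence read at 485/525 nm.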
CBFb-RUNX1 inh = blocks binding between human CBF-beta and RUNX1; Q01196+Q13951; AlphaScreen CBFb-His/RUNX1-biotin binding, biochemical; Potency, µM (series often up to 59.8 µM), actives largely listed as inhibitors; 230,000 tested, under 10 active
Target sequence (Q01196 whole entry, looked up): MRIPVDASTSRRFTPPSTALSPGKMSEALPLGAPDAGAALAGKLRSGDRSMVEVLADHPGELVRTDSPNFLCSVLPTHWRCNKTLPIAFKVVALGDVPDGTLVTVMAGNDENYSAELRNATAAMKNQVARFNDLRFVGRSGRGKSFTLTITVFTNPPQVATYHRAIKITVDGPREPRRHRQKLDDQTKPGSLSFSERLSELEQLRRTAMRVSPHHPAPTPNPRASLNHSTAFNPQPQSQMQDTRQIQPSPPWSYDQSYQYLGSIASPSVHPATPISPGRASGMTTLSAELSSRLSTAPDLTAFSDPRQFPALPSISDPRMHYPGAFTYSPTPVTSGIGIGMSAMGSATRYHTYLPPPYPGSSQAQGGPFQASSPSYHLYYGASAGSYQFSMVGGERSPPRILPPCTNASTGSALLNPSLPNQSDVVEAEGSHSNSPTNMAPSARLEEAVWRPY
Target sequence (Q13951 whole entry, looked up): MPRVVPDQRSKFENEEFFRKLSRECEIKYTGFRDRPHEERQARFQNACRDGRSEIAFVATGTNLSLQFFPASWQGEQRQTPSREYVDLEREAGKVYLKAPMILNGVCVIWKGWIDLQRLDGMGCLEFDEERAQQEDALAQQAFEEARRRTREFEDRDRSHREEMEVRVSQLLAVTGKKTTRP
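Room-temperature protein-protein interaction test with 30 nM each of His-tagged CBF-beta and biotinylated RUNX1, 15 min with compound, then 90 min with nickel plus streptavidin beads. Signal read in AlphaScreen mode.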
TRb SRC2 PPI = TRbeta-SRC2 interaction inhibition; TRbeta-SRC2 peptide binding, fluorescence polarization; receptor liganded with 1 µM T3; actives 0.065% (n = 280,000); Potency, µM (top dose mostly 106 µM), usual class: inhibitors; P10828; also: nearly all actives have a fitted effect of over 50% in size
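Fluorescence polarization of 20 nM Texas Red SRC2 peptide with 0.6 uM human TRb ligand-binding domain, in Tris buffer with 1uM T3 and 5% DMSO. Incubated 5 hr ambient; normalized to unbound and bound controls.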
TexasRed fluor = alters Texas Red total fluorescence, flagging assay interference | actives 0.29% (n = 280,000) | TRb/SRC2 Texas Red total fluorescence interference | Potency, µM (series often up to 106 µM); active = well fitted curve in either direction with a large enough effect; inconclusive = small, poorly fitted or top-dose-only effect
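Flags fluorescent or light-absorbing compounds by total fluorescence, S + 2P, at 555 nm excitation and 632 nm emission. Mixture: 20 nM Texas Red SRC2 peptide, 0.6 uM human TRb LBD, 1 uM T3, 5% DMSO; compound exposure 5 h at ambient temperature.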
USP2a inh = inhibitors of human ubiquitin-specific protease USP2a. USP2 core, Ub-CHOP2 coupled fluorogenic reporter, 485/531. Potency, µM (highest dose often 38.3 µM), most hits filed as inhibitors. O75604. AID 463254. actives 0.01% (n = 330,000)
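Deubiquitinase activity read as fluorescence (485/531 nm) after Ub-CHOP2 cleavage activates the enterokinase reporter on its substrate; USP2 core 10nM, Ub-CHOP2 and substrate 25nM each, 30min compound preincubation then 60min RT; data normalized to NEM, curves fitted.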
TSHR antag = human thyrotropin receptor antagonism; TSHR-expressing cells, TSH-stimulated cAMP HTRF, 2 h; active compounds read low; activity change, negative = inhibition, % at 11.5 µM; actives 0.2% (n = 330,000); AID 504810;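 active = activity change below a set negative limit, meaning inhibition stronger than a set level, cut at about -70% in these data; inconclusive = activity change between two set negative limits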
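TSHR-expressing cells were treated with compounds, then stimulated with TSH at EC80 (4nM final) for 2 hours at 37 deg C. Cellular cAMP was measured by HTRF competition between lysate cAMP and cAMP-d2 for a cryptate-labelled anti-cAMP antibody.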
Numbers stand for hits; ! = repeats disagree; [ ] = remark or other dose. Unless noted, calls follow the shape of the dose curve; as a rule, active = well fitted curve in the direction sought with a large enough effect; inconclusive = small, poorly fitted or top-dose-only effect, or another doubt; inactive = no such curve, though single readings can be large; an effect the other way counts as inactive or inconclusive.

CC(C)OC(=O)C(O)(c1ccc(Br)cc1)c1ccc(Br)cc1 was read as TRb SRC2 PPI inactive and TexasRed fluor inactive.
CNc1ccc2oc(C[C@H]3O[C@@]4(CC[C@H]3C)O[C@H]([C@H](C)C(=O)c3ccc[nH]3)[C@H](C)C[C@H]4C)nc2c1C(=O)O was read as Eya2 phos inh inactive, CBFb-RUNX1 inh inconclusive, TRb SRC2 PPI inactive, TexasRed fluor inactive, USP2a inh inactive and TSHR antag -90.0.
Screening C/C(=N\Nc1ccccc1)c1c(O)n(-c2ccccc2)c(=O)[nH]c1=O returned Eya2 phos inh inactive, CBFb-RUNX1 inh inactive, TRb SRC2 PPI inactive, TexasRed fluor inactive, USP2a inh inactive and TSHR antag inactive.
Screening Cc1nn(-c2cc(NS(C)(=O)=O)c(Cl)cc2Cl)c(=O)n1C(F)F returned TRb SRC2 PPI inactive and TexasRed fluor inactive.
`Nc1ccccc1` gave CBFb-RUNX1 inh inactive, TRb SRC2 PPI inactive and TexasRed fluor inactive.
Screening Cc1cnc(C2=NC(C)(C(C)C)C(=O)N2)c(C(=O)O)c1 (stereo not given) returned TRb SRC2 PPI inactive and TexasRed fluor inactive.
Screening O=C1NC(=O)N(c2ccc(Cl)cc2)C(=O)/C1=C\c1ccc(Sc2nc3ccccc3[nH]2)o1 returned Eya2 phos inh inactive, CBFb-RUNX1 inh inconclusive, TRb SRC2 PPI inconclusive, TexasRed fluor 44.7µM[fluorescent], USP2a inh inactive and TSHR antag inactive.
Screening O=P(O)(O)CN(CP(=O)(O)O)CP(=O)(O)O returned TRb SRC2 PPI inactive and TexasRed fluor inactive.
C/C(=N\Nc1ccccc1)c1c(O)n(Cc2ccccc2)c(=O)[nH]c1=O was read as Eya2 phos inh inactive, CBFb-RUNX1 inh inactive, TRb SRC2 PPI inactive, TexasRed fluor 0.0708µM[quencher], USP2a inh inactive and TSHR antag inactive.
`O=C1NC(=O)C(=Cc2ccc(Sc3ccccc3)o2)C(=O)N1` gave Eya2 phos inh inactive, CBFb-RUNX1 inh inactive, TRb SRC2 PPI inactive, TexasRed fluor inactive, USP2a inh inactive and TSHR antag inactive.
For CC[C@]1(O)CC(O[C@@H]2CC(N(C)C)C(O)C(C)O2)c2c(cc3c(c2O)C(=O)c2c(O)ccc(O)c2C3=O)C1C(=O)OC (stereo not given in full) the results were CBFb-RUNX1 inh inconclusive, TRb SRC2 PPI inactive and TexasRed fluor 39.8µM[fluorescent].
CNc1cc(Cl)c2nonc2c1[N+](=O)[O-] was read as Eya2 phos inh inactive, CBFb-RUNX1 inh inactive, TRb SRC2 PPI inactive, TexasRed fluor inactive, USP2a inh inactive and TSHR antag -88.7.
`CCNc1nc(NC(C)C)nc(OC)n1` gave TRb SRC2 PPI inactive and TexasRed fluor inactive.
`CC1(C)C[C@H]2C=C(C=O)[C@]3(C=O)C[C@]3(C)[C@H]2C1` gave Eya2 phos inh inactive, CBFb-RUNX1 inh inactive, TRb SRC2 PPI inactive, TexasRed fluor inactive, USP2a inh inactive and TSHR antag -87.5.
For CN1CCN(c2ccc([N+](=O)[O-])c3no[n+]([O-])c23)CC1 the results were Eya2 phos inh inconclusive, CBFb-RUNX1 inh inactive, TRb SRC2 PPI inactive, TexasRed fluor inactive, USP2a inh inconclusive and TSHR antag -96.9.
Screening CCCCC/C=C\C/C=C\C/C=C\C/C=C\CCCC(=O)Nc1ccc(O)cc1C returned CBFb-RUNX1 inh inactive, TRb SRC2 PPI inactive and TexasRed fluor 3.55µM![quencher].
`Nc1ccc(C2(c3ccc(N)cc3)c3ccccc3-c3ccccc32)cc1` gave Eya2 phos inh inactive, CBFb-RUNX1 inh inactive, TRb SRC2 PPI inactive, TexasRed fluor inactive, USP2a inh inactive and TSHR antag -102.5.
For N#Cc1c[nH]cc1-c1cccc2c1OC(F)(F)O2 the results were TRb SRC2 PPI inactive and TexasRed fluor inactive.
Screening CN(N=O)c1cc(O)ccc1O returned Eya2 phos inh inactive, TRb SRC2 PPI inconclusive, TexasRed fluor 12.6µM[quencher] and TSHR antag inactive.
`CCCCC/C=C\C/C=C\C/C=C\C/C=C\CCCC(=O)Nc1ccc(O)cc1` gave Eya2 phos inh inconclusive, CBFb-RUNX1 inh inactive, TRb SRC2 PPI inactive, TexasRed fluor inactive, USP2a inh inactive and TSHR antag inactive.
`CCCN1CCCC2Cc3[nH]ncc3CC21` (stereo not given) gave CBFb-RUNX1 inh inactive, TRb SRC2 PPI inactive and TexasRed fluor 35.5µM![quencher].
`COC[C@H]1OC(=O)c2coc3c2[C@@]1(C)C1=C(C3=O)[C@@H]2CCC(=O)[C@@]2(C)C[C@H]1OC(C)=O` gave CBFb-RUNX1 inh inactive, TRb SRC2 PPI 35.5µM and TexasRed fluor 44.7µM[fluorescent].
Screening O=C(O)CCCC[C@@H]1SC[C@H]2NC(=O)N[C@@H]12 returned CBFb-RUNX1 inh 12.6µM, TRb SRC2 PPI inactive and TexasRed fluor inactive.
Screening Cc1cccc2sc3nncn3c12 returned TRb SRC2 PPI inactive and TexasRed fluor inactive.
`O=[N+]([O-])c1c(Cl)c(Cl)cc(Cl)c1Cl` gave CBFb-RUNX1 inh inactive, TRb SRC2 PPI inactive and TexasRed fluor inactive.
